Screening results: PubChem, National Center for Advancing Translational Sciences (NCATS)
SMN2 splice enh: qHTS Assay for Enhancers of SMN2 Splice Variant Expression; Potency, µM (series often up to 46.1 µM), inactives show top-dose activity change, positive = activation, usual class: activators; hit rate 2.8% among 210,000; HEK293 SMN2-luciferase splicing reporter, luminescence, 30-36 h; also: % of control where 0% means no effect; nearly all actives have a fitted effect of over 55% in size
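qHTS luciferase splicing reporter: luminescence rises when SMN2 exon 7 is included in transfected HEK293 cells. Compound exposure lasted 30-36 h at 37C, with 4.5 mM final sodium butyrate as control, followed by a ONE-Glo read.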
ELG1 genotox: qHTS screen for small molecules that induce genotoxicity in human embryonic kidney (HEK293T) cells expressing luciferase-tagged ELG1; HEK293T ELG1-luciferase reporter, luminescence, 16 h; Potency, µM (highest dose often 46 µM), for inactives: top-dose activity change, positive = activation, usual class: activators; hit rate 1.3% among 330,000; AID 504466, 2011; also: % of control where 0% means no effect; nearly all actives have a fitted effect of over 60% in size
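Genotoxicity was scored as increased ELG1-luciferase reporter signal, measured by ONE-Glo luminescence (30 min, room temperature). Compound or vehicle exposure of the HEK293T reporter cells lasted 16 hr at 37°C.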
ELG1 repair inh: qHTS screen for small molecules that inhibit ELG1-dependent DNA repair in human embryonic kidney (HEK293T) cells expressing luciferase-tagged ELG1 | HEK293T ELG1-luciferase reporter, luminescence, 16 h; DNA damage induced by 5-fluorouridine | Potency, µM (top dose mostly 46.1 µM), for inactives: top-dose activity change, negative = inhibition, most hits filed as inhibitors | hit rate 2.3% among 330,000 | AID 504467, 2011; also: % is scaled to controls: 0 for no effect and ±100 for the full control effect; nearly all actives have a fitted effect of over 55% in size
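Luminescence from the luciferase reporter, measured 30 min after ONE-Glo reagent at room temperature, was the read-out. Beforehand, 2,000 cells per well were exposed for 16 hr at 37 °C to 5-fluorouridine together with compound or vehicle.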
NPC1 prom act: qHTS Assay for NPC1 Promoter Activators; Huh7 NPC1 promoter luciferase reporter, 24 h; Potency, µM (doses to about 9.22 µM), for the others: at the highest dose activation, hits mostly activators; hit rate 2.4% among 320,000; AID 485313, 2010; also: % of control where 0% means no effect; nearly all actives have a fitted effect of over 60% in size
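Luminescence from an NPC1 promoter-driven luciferase reporter in stably transfected Huh7 cells was measured after 24 h compound treatment at 37 °C, followed by 10 min ambient incubation with luciferase detection reagent.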
Rab9 promoter act: qHTS Assay for Rab9 Promoter Activators; Potency, µM (highest dose often 9.22 µM), inactives show top-dose activation, negative = inhibition, usual class: activators; hit rate 2.8% among 320,000; Huh7 Rab9 promoter-luciferase reporter, luminescence, 24 h; also: % of control where 0% means no effect; nearly all actives have a fitted effect of over 60% in size
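Luminescence read-out: Huh7 cells stably expressing Rab9-luciferase, treated 24 h with compound at 37 °C, then lysed with luciferase reagent for 10 min at ambient before reading.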
FLuc counter: qHTS profiling assay for firefly luciferase inhibitor/activator using purifed enzyme and Km concentrations of substrates (counterscreen for miR-21 project) | purified FLuc, Km substrates, luminescence inhibition | Potency, µM (highest dose often 57.5 µM), inactives show at the highest dose activity change, negative = inhibition, hits mostly inhibitors | hit rate 6.9% among 360,000 | AID 588342, 2011;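 also: plate controls were vehicle for no effect and reference inhibitor for full effect; nearly all actives have a fitted effect of over 55% in size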
Target sequence (P08659 whole entry, looked up): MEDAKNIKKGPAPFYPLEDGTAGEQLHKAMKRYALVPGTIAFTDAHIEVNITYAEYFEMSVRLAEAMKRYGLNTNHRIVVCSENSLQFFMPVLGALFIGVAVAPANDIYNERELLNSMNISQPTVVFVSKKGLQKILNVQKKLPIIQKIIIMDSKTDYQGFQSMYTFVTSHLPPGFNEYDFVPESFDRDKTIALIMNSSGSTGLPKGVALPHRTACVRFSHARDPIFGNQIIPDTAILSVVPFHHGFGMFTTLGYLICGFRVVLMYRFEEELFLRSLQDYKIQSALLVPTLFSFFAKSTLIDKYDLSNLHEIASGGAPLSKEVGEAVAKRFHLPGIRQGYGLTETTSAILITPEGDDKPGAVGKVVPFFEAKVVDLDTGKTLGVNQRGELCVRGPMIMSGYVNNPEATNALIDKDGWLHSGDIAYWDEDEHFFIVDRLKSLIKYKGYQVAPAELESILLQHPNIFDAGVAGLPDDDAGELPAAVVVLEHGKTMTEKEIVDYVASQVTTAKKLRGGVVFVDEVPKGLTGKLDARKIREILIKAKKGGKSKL
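Biochemical qHTS of compounds, final roughly 60 µM downward over six points, against 10 nM purified firefly luciferase using Km concentrations of substrates (10 uM D-luciferin, 10 uM ATP) in Tris acetate pH 7.5 buffer; luminescence output.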
Starred values were filed as active, the others as inactive; ? = inconclusive; . = not tested or not shown. Most compounds without a hit are left out; they make up all but 9.3% or so of the library. Calls follow the shape of the dose curve; as a rule, active = well fitted curve in the direction sought with a large enough effect; inconclusive = small, poorly fitted or top-dose-only effect, or another doubt; inactive = no such curve, though single readings can be large; an effect the other way counts as inactive or inconclusive. Potency is read from the fitted curve at half-maximal effect.

SMILES	SMN2 splice enh	ELG1 genotox	ELG1 repair inh	NPC1 prom act	Rab9 promoter act	FLuc counter
CCN(C(=O)CSc1nc(C)cc(=O)[nH]1)C1CCCCC1	.	3.6%	24.6%	.	.	.
O=S(=O)(Nc1cccc2c1CCCC2)c1ccc(Cl)cc1	-7.9%	-0.3%	-1.5%	2.0%	-3.3%	-8.3%
Cc1ccc(S(=O)(=O)CC(=O)N2CCN(c3ccc([N+](=O)[O-])cc3)CC2)cc1	.	-3.7%	10.3µM*	.	.	.
COc1cc(OC)c2c(C)cc(=O)oc2c1C(CCN1CCOCC1)c1ccc(N(C)C)cc1 (stereo unspecified)	.	0.1%	-9.8%	-9.1%	1.3%	-1.5%
O=[N+]([O-])c1ccc(/C=N/Nc2nc3ccccc3o2)cc1	.	?	?	2µM*	2µM*	-21.3%
COc1ccc(CCNC(=O)c2cc(S(=O)(=O)N3CCC4(CC3)OCCO4)ccc2F)cc1OC	-47.8%	-2.2%	9.2µM*	-4.4%	-2.6%	-5.2%
Cn1c(CCNC(=O)c2ccc(F)cc2)nc2ccccc21	-14.4%	-1.9%	-10.9%	0.9%	2.1%	-8.7%
CCCC(O)C(CC)CO (stereo unspecified)	8.9%	.	.	.	.	.
CC(OC(=O)c1ccc(C#N)cc1)C(=O)Nc1ccc(Cl)cn1 (stereo unspecified)	.	0.8%	1.9%	-0.6%	0.7%	3.5%
O=C(Nc1ccc(-c2nc3ccccc3o2)c(O)c1)c1cc(-n2cnnc2)ccc1Cl	-101.7%	?	20.6µM*	-8.2%	-5.0%	-14.5%
CC(C)(C)c1ccc(/C=C/C(=O)N2CCN(c3ncccn3)CC2)cc1	-3.7%	-3.1%	-8.0%	-3.4%	-2.9%	23.9µM*
Cc1cccc(-n2ncc3c(=O)[nH]c(SCC(=O)N4CC(=O)Nc5ccccc54)nc32)c1	.	1.0%	14.8%	1.3%	0.0%	1.9%
Cc1cccnc1NC(=O)c1ccccc1-c1ccccc1C(=O)Nc1ncccc1C	6.4%	-5.3%	17.7%	8.1%	-0.9%	0.0%
Cc1cccc(/C=C/c2nc3ccccc3c(=O)[nH]2)c1	4.47µM*	8.2µM*	?	?	?	1.07µM*
O=C(/C=C/c1ccc2c(c1)OCO2)N1CCN(c2ccccc2F)CC1	6.3%	-0.5%	9.2%	1.4%	-5.7%	?
C=CCOc1cccc(CNc2cccc(C(=O)O)c2)c1	.	16.2%	?	?	?	9.53µM*
Oc1csc(Cc2nc(-c3ccc4ccccc4c3)cs2)n1	?	?	?	?	2.82µM*	?
O=C(O)c1csc(Cc2ccccc2)n1	-11.3%	-1.2%	7.6%	-4.0%	-5.2%	-14.0%
CCc1cccc(CC)c1C(O)c1cccnc1 (stereo unspecified)	-25.1%	-3.7%	8.3%	-1.9%	-1.3%	0.0%
COc1ccc(Nc2cc(C(=O)NCc3ccccn3)c3ccccc3n2)c(OC)c1	0.6%	-6.0%	?	6.3%	?	10.7µM*
CCC(=O)Nc1nc2ccc(S(C)(=O)=O)cc2s1	35.4%	7.0%	27.1%	-1.4%	15.4%	-6.0%
O=C1N/C(=N/O)S/C1=C/c1cccc([N+](=O)[O-])c1	-13.5%	5.0%	?	9.5%	-0.6%	21.3µM*
NN/C(=C\[N+](=O)[O-])Nc1ccccc1	8.3%	7.9%	?	-3.5%	13.2%	?
COc1ccc(/C=C(\C#N)C(=O)Nc2ccccn2)cc1	.	?	14.2%	-7.7%	-6.6%	2.13µM*
CC1(C)CC(=O)c2sc(NC(=O)CN3CCCCC3)nc2C1	-4.3%	-11.6%	17.6%	-0.7%	-0.9%	4.8%
SMILES	SMN2 splice enh	ELG1 genotox	ELG1 repair inh	NPC1 prom act	Rab9 promoter act	FLuc counter
CCOC(=O)c1ccc(N=Nc2c(C)c(C#N)c(O)[nH]c2=O)cc1	49.9%	?	?	15.8%	4.47µM*	2.69µM*
O=C(CCn1c(=O)[nH]c2ccsc2c1=O)N(CCc1ccccc1)Cc1ccccc1	-15.5%	-15.2%	?	0.6%	-1.2%	4.2%
Cc1nc2ccccc2c(=O)n1/N=C/c1cn[nH]c1-c1ccccc1	.	-8.9%	?	1.7%	0.2%	-0.2%
CC(C)(C)[C@H]1CCC(=O)N([C@H](CC#N)Cc2ccccc2)CC1	.	-1.0%	0.7%	0.8%	-1.0%	2.0%
O=C(NCCCN1CCCC1=O)c1ccc([N+](=O)[O-])s1	.	-22.8%	-15.6%	-3.4%	3.1%	1.4%
CC(=O)c1ccc(NC(=S)N2CCCC(CO)C2)cc1 (stereo unspecified)	15.8µM*	?	?	?	?	8.49µM*
COc1ccc(CNc2ccc(N3CCOCC3)cc2)cc1	.	-3.4%	?	13.0%	?	26.9µM*
O=C(Nc1ccc2oc(-c3cccnc3)nc2c1)c1ccccc1F	5.2%	.	.	.	.	?
Cc1cc(C)nc(SCC(=O)O)n1	-5.7%	0.1%	-3.1%	-3.3%	-1.5%	-0.6%
CCN(CC)c1cc(C)c2cc(NC(=O)/C=C/c3ccccc3Cl)ccc2n1	10.4%	.	.	.	.	1.6%
O=C(Nc1cccc(NC(=O)c2cccs2)c1)c1ccc([N+](=O)[O-])o1	.	-3.9%	16.4µM*	-18.5%	-22.6%	?
CCOC(=O)c1ccc(NC(=O)c2cccc(S(=O)(=O)N3CCOCC3)c2)cc1	-54.8%	-45.8%	23.1µM*	-3.8%	-19.4%	-1.2%
CCc1ccc2ncc3c(-c4ccccc4)nn(-c4ccccc4)c3c2c1	-4.6%	.	.	.	.	-7.0%
Cc1cc(C)c(NC(=O)c2cc(S(=O)(=O)N3CCN(c4ccccc4F)CC3)ccc2F)c(C)c1	.	.	.	.	.	-1.1%
COc1cc2c(cc1OC)/C(=C/C(=O)c1ccccc1)NCC2	.	11.9%	9.0%	21.8%	-2.2%	-17.8%
